Assay outcomes deposited in PubChem BioAssay by several laboratories.
Lmaj promast – Leishmania major promastigote growth inhibition. Leishmania major promastigotes, resazurin fluorescence viability. inhibition, % at 10 µM. 9% of 200,000 active. AID 1063; in the data active = inhibition above about 50%;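 note: promastigotes grown with compound for 44 hours at 28 °C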
Ins promoter up – MIN6 insulin promoter up-regulation | MIN6 insulin promoter-GFP reporter, high-content imaging; stronger effect = higher value | z-score at 5 µM | 0.3% of 190,000 active | AID 1625;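 active = z-score above 3 at 5 µM with at least 500 cells counted in the well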
INS promoter inh – TRM-6 insulin promoter activity inhibition | TRM-6 cells (human fetal islet line), insulin promoter-eGFP reporter, imaging; reporter expression induced with tamoxifen | inhibition, % at 2 µM | 0.9% of 130,000 active;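 active = inhibition above the mean plus 3 SD, with well images judged a real hit on visual review, cut at about 60% in these data, passing the limit was not always enough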
PTEN del growth – PTEN-deleted cell growth suppression. HCT116 PTEN-null viability, CellTiter-Glo, 60 h; stronger effect = lower value. viability, % at 10 µM. 1.2% of 140,000 active. AID 827;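 active = viability at or below a set limit, 4 SD under the median of all tested compounds, cut at about 3.7% in these data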;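 note: PTEN knockout HCT116 line with beta catenin targeted HCT116 as companion control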
Autophagy HCS – autophagy modulation, high-content screen | MEF GFP-LC3 puncta imaging; test concentration mostly 10 µM | calls only at 10 µM (by protocol) | 0.98% of 190,000 active | AID 463193;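 active = percentage of spot-positive cells more than 3 SD above its plate mean, without a fluorescence outlier flag or 80% toxicity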;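 note: spot-positive cell cutoff set from DMSO-treated cells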
HCT116 bCat-KO – beta-catenin-lacking colon tumor cell growth suppression | AID 818 | HCT116 beta-catenin knockout viability, CellTiter-Glo, 60 h; stronger effect = lower value | 1.5% of 140,000 active | viability, % at 10 µM;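 active = viability at or under a set limit, the compound median less 4 SD, cut at about 6% in these data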;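 note: 0% = Hyamine 1622 control at 20 µM and 100% = untreated cell control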
The depositor's hits bear a star. In the library only some 9.6% were active in any assay of this set; here they are far more common.

What do the screens show for `O=C(CN(C(=O)CNC(=O)c1ccco1)c1ccc2c(c1)OCO2)NC1CCCCC1`?
Lmaj promast: -8; Ins promoter up: 0.02; INS promoter inh: -23; PTEN del growth: 106; Autophagy HCS: inactive; HCT116 bCat-KO: 98

How did Clc1ccc(Nc2c3c(nc4ncnn24)CCC3)cc1 do in these assays?
Ins promoter up: -0.54

What do the screens show for `Cc1ccc(S(=O)(=O)NCC(=O)OCC(=O)Nc2cccc(S(=O)(=O)NC3=NCCCCC3)c2)cc1`?
Lmaj promast: 5; Ins promoter up: 0.38; INS promoter inh: 78*; Autophagy HCS: inactive

Results for CCOC(=O)C(=NC1CCS(=O)(=O)C1)NNc1cc(Cl)ccc1Cl (configuration not stated) ?
Ins promoter up: 0.39

How did CC(=O)Nc1ccc(NC2=C/C(=N/S(=O)(=O)c3cccs3)c3ccccc3C2=O)cc1 do in these assays?
Lmaj promast: 100*; Ins promoter up: inconclusive; INS promoter inh: -55; Autophagy HCS: active

Results for COc1ccc(-c2c(NC(=O)c3ccco3)n(-c3ccccc3)nc(C)c2=O)cc1 ?
Ins promoter up: 0

What do the screens show for `O=S(=O)(NCCC1=CCCCC1)c1cccc2nsnc12`?
Lmaj promast: 1; PTEN del growth: 94; Autophagy HCS: inactive; HCT116 bCat-KO: 96

What do the screens show for `CN(CC(=O)Nc1ccc(S(=O)(=O)N2CCCC2)cc1)Cc1cccc(Cl)c1Cl`?
Lmaj promast: 99*; Ins promoter up: -0.99; INS promoter inh: -21; PTEN del growth: 85; Autophagy HCS: inactive; HCT116 bCat-KO: 92

What do the screens show for `O=C(CSc1nnc(-c2ccccc2O)o1)Oc1ccc(Br)cc1`?
Lmaj promast: 5; Ins promoter up: -0.94; INS promoter inh: 48; PTEN del growth: 105; Autophagy HCS: inactive; HCT116 bCat-KO: 104

How did CCCn1c(SCC(=O)N2N=C3/C(=C/c4ccc(OC)cc4)CCCC3C2c2ccc(OC)cc2)n[nH]c1=O (configuration not stated) do in these assays?
Lmaj promast: 92*; Ins promoter up: -0.53; INS promoter inh: -48; PTEN del growth: 68; Autophagy HCS: inactive; HCT116 bCat-KO: 80

What do the screens show for `COc1ccc(-c2cc(C(=O)NNC(=S)NC(=O)c3c(-c4ccccc4)noc3C)[nH]n2)cc1`?
Lmaj promast: 63*; Ins promoter up: -0.36; INS promoter inh: -376; Autophagy HCS: inactive

How did CC(=O)Nc1ccc(C(=O)c2ccccc2)cc1 do in these assays?
Lmaj promast: -8; Ins promoter up: -0.27; INS promoter inh: -19; PTEN del growth: 96; Autophagy HCS: inactive; HCT116 bCat-KO: 96

Results for COc1ccc(CCCC(=O)NCc2ccccc2)cc1C ?
Lmaj promast: -4; Ins promoter up: 0.14; INS promoter inh: -70; PTEN del growth: 29; Autophagy HCS: inactive; HCT116 bCat-KO: 32

Results for O=C(Nc1cccc(S(=O)(=O)c2cccc(NC(=O)C3CC3)c2)c1)C1CC1 ?
Lmaj promast: 99*; Ins promoter up: -1.4; INS promoter inh: 23; PTEN del growth: 30; Autophagy HCS: inactive; HCT116 bCat-KO: 15

Results for CC(=O)c1cccc(NC(=O)Cc2ccc3c(c2)CCCC3)c1 ?
Lmaj promast: 81*; Ins promoter up: -0.12; PTEN del growth: 99; Autophagy HCS: inactive; HCT116 bCat-KO: 97

How did COc1ccc(N(CC(=O)Nc2cc(Cl)ccc2OC)S(=O)(=O)c2c(C)noc2C)cc1 do in these assays?
Lmaj promast: 32; Ins promoter up: -1.7; PTEN del growth: 16; Autophagy HCS: inactive; HCT116 bCat-KO: 16

What do the screens show for `CC1Cc2ccccc2N1S(=O)(=O)c1cccc(C(=O)NC2CC2)c1` (configuration not stated)?
Lmaj promast: 9; Ins promoter up: 0.62; INS promoter inh: 30; PTEN del growth: 77; Autophagy HCS: inactive; HCT116 bCat-KO: 74

What do the screens show for `CCc1ccc(CCC(=O)Nc2sc3c(c2C#N)CCCC3)o1`?
Lmaj promast: -4; Ins promoter up: -0.19; INS promoter inh: -16; PTEN del growth: 17; Autophagy HCS: active; HCT116 bCat-KO: 16

How did Cc1nn(-c2ccccc2)c(Cl)c1/C=N/Nc1nc2ccccc2n1C do in these assays?
Lmaj promast: 52*; Ins promoter up: -0.95; INS promoter inh: 78*; PTEN del growth: 83; Autophagy HCS: inactive; HCT116 bCat-KO: 78
